Holding throughout (assay): NCI-60 one-dose screen, 48 h (100 = growth as untreated, 0 = no growth, -100 = all killed)
What all share (conditions): 10 µM unless noted

The test system of assay [1] is HT29 colon.
Assay [2] concerns SNB-75 CNS.
In assay [3] the test system is SNB-19 CNS.
The subject of assay [4] is U251 CNS.
Assay [5] deals with PC-3 prostate.
Assay [6] relates to SK-MEL-5 melanoma.
The test system of assay [7] is UACC-62 melanoma.
The subject of assay [8] is LOX IMVI melanoma.
The test system of assay [9] is SK-MEL-28 melanoma.
In assay [10] the test system is SK-MEL-2 melanoma.
Assay [11] deals with EKVX NSCLC.
Assay [12] relates to SN12C renal.
Assay [13] deals with UO-31 renal.
Assay [14] concerns TK-10 renal.
Assay [15] relates to ACHN renal.
Assay [16] deals with CAKI-1 renal.
The test system of assay [17] is A498 renal.
Assay [18] has as its system CCRF-CEM leukemia.
Assay [19] concerns MOLT-4 leukemia.

Molecules are shown by their SMILES. This is part of a sample that, as a whole, favours compounds with a hit. Of some 83,000 tested, about 20% had one in any assay.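 Method: cells in 96-well plates; compound added at one concentration; 48 h incubation; percent growth measured; values under 10 scored active.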 Values without a mark were called inactive. The source made the active and inactive calls.

Regarding `CCC12CCC[N+]3([O-])CCC4(C(=Nc5ccccc54)C(O)(C(=O)OC)C1)C23` (stereo not drawn), the growth in assay [1] was 98.3%; in assay [2] it was 92.7%; in assay [3], 102%; in [4], 108%; in assay [5], 87.8%; in assay [6], 116%. Besides, the growth in assay [7] was 103%; in assay [8] it was 100%; in assay [9] it was 94.5%; in assay [10], 121%; in [11], 101%; in [12], 99.9%. Besides, the growth was 87.6% in [13]; 113% in assay [14]; 102% in [15]; 103% in assay [16]; 108% in assay [17]; 99.9% in assay [18]. Also, in [19], the growth was 98.2%.

In the case of `Cc1ccc(NC2=C(Cl)C(=O)c3nc(C)ccc3C2=O)cc1`, the growth in assay [1] was 82.4%; in [2], -41.9% (active); in [3], 47.3%; in [4], 41.3%; in assay [5], 29.9%; in assay [6] it was -90.8% (active). The growth in assay [8] is -78.2% (active); in assay [11], 58.6%; in [12], -70.4% (active); in assay [13] it was -80.6% (active); in [14] it was 130%; in [15] it was -98.1% (active). The growth was 91% in assay [17], 0.58% (active) in assay [18] and -13.5% (active) in assay [19].

As to `O=c1c2cc(F)ccc2sc2c(NCCCNCCO)nc3ccccc3c12`, the growth in assay [1] was -53.3% (active); in [2], 53.8%; in assay [3] it was 58.5%; in assay [4], 6.22% (active); in assay [5], 25.2%; in assay [6], 70.5%. For the same compound, the growth in assay [7] was -39.4% (active); in [8], -94.1% (active); in [9], 28.1%; in assay [10] it was 90.9%; in assay [11], 51.9%; in assay [12], 46.9%. Moreover, the growth is 10.9% in assay [13]; 41% in [14]; 8.85% (active) in assay [15]; 2.69% (active) in [17]; 6.27% (active) in assay [18]; -31.6% (active) in assay [19].

Consider `O=C(/C=C/c1sc(Cl)nc1Cl)c1ccc(F)cc1`, for which the growth is 84.5% in [1]; 92.5% in assay [2]; 90.8% in assay [3]; 40.4% in assay [4]; 88.5% in assay [5]; 93.6% in [6]. The growth was 93.3% in [7]; 0.0946% (active) in assay [8]; 97.2% in assay [9]; 95.5% in assay [10]; 88.8% in assay [11]; 45.1% in [12]. The growth in [14] was 103%; in [15], 22.4%; in assay [16], 88.2%; in [17], 91.9%; in [18] it was 37.5%; in assay [19] it was 48.5%.

Consider `[O-][n+]1c2ccccc2[n+]([O-])c2c3ccccc3[nH]c21`, for which the growth in [1] was 77.3%; in [2], 82.6%; in assay [3], 85%; in [4], 53.2%; in assay [5] it was 66.4%; in [6], 73.5%. For the same compound, the growth in assay [7] is 20.7%; in assay [8] it was 98.3%; in [9], 117%; in [10], 61.9%; in [11] it was 30.8%; in assay [12], 81.3%. Also, the growth in assay [13] was 70%; in assay [14], 41%; in assay [15], 87.5%; in [16], 48.1%; in [17], -38.5% (active); in assay [18] it was 82.3%. Besides, in assay [19], the growth was 98.8%.

With `CCCCn1c(=O)c(-c2cc(-c3ccc(Cl)cc3)nc(-c3ccc(Cl)cc3)c2)cc2cc(Cl)ccc21`, the growth in assay [1] is 101%; in assay [2] it was 95.4%; in assay [3], 96%; in assay [4] it was 105%; in assay [5] it was 98.4%; in [6], 107%. The growth is 88.5% in assay [7]; 104% in assay [9]; 120% in assay [10]; 105% in assay [11]; 91.2% in assay [12]; 88.4% in assay [13]. Moreover, the growth is 107% in assay [14]; 107% in assay [15]; 94.3% in assay [16]; 123% in assay [17]; 104% in assay [18]; 104% in [19].

In the case of `CCOC(=O)c1[nH]c(C)c(C(=O)OCc2ccccc2C#N)c1C`, the growth was 35.1% in assay [1]; 0.16% (active) in [2]; 97.1% in assay [3]; 50.9% in assay [4]; 80.3% in [5]; 60.3% in [6]. Besides, the growth is 73.6% in assay [7]; 63.1% in assay [8]; 87.1% in [9]; 82.3% in [10]; 114% in [11]; 95% in assay [12]. For the same compound, the growth was 90.9% in assay [14]; 87.4% in assay [15]; 82.1% in assay [16]; 79.3% in assay [17]; 92.4% in [18]; 78.8% in assay [19].

Regarding `CCN1C(=O)N(CC)C2Nn3c(s/c(=C4\C(=O)N(CCC(C)C)c5ccccc54)c3=O)=NC21` (stereo not drawn), the growth is 112% in assay [1]; 59.2% in [2]; 88.6% in assay [3]; 87.7% in assay [4]; 63.2% in assay [5]; 89.5% in assay [6]. The growth in assay [7] was 67.1%; in assay [8] it was 91.7%; in [9], 78.6%; in [10], 87.7%; in assay [11], 67.1%; in [12], 89.3%. The growth in assay [13] is 54.3%; in assay [14], 38.3%; in assay [15], 67.6%; in [16], 51.3%; in assay [17] it was 72.9%; in assay [18], 57.1%. Also, the growth in assay [19] was 85.5%.

For the compound `Cc1cccc(NCc2cn(-c3ccc(C(=O)O)cc3)nc2-c2ccc(C(=O)O)cc2)n1`, the growth in assay [1] was 107%; in assay [2], 87.4%; in assay [3], 104%; in [4], 108%; in assay [5] it was 103%; in [6], 103%. Further, the growth was 101% in assay [7]; 100% in assay [8]; 104% in assay [9]; 120% in assay [10]; 102% in assay [11]; 101% in assay [12]. Besides, the growth in assay [13] was 88%; in assay [14] it was 102%; in assay [15], 103%; in assay [16] it was 95.7%; in assay [17], 95.5%; in assay [18] it was 104%. Besides, the growth in [19] was 105%.
